Experimental data taken from PubChem BioAssay (NCI).
Values joined by “and” are separate entries in the source; they are usually repeats but may differ in a detail not shown here. Identical values can stand only once. The panel holds about 83,000 compounds, 20% with a hit somewhere; the sample as a whole holds those more often.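 Negative percent growth values reflect cell death: -40 means 40% of the cells present at the start died, and -100 means all died.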 Active and inactive are the calls of the source. Rule for the calls: active = growth percent below 10; inactive = the rest.

Tests used:
Assay in all cases: NCI-60 one-dose screen, 48 h (100 = growth as untreated, 0 = no growth, -100 = all killed)
Details in all cases: 10 µM unless noted
[1] = system: SK-MEL-2 melanoma
[2] = system: EKVX NSCLC
[3] = system: SN12C renal
[4] = system: UO-31 renal
[5] = system: TK-10 renal
[6] = system: ACHN renal
[7] = system: CAKI-1 renal
[8] = system: A498 renal
[9] = system: CCRF-CEM leukemia
[10] = system: MOLT-4 leukemia
[11] = system: SR leukemia
[12] = system: RPMI-8226 leukemia
[13] = system: OVCAR-8 ovarian
[14] = system: OVCAR-5 ovarian
[15] = system: OVCAR-4 ovarian
[16] = system: SK-OV-3 ovarian
[17] = system: OVCAR-3 ovarian
[18] = system: NCI/ADR-RES ovarian
[19] = system: IGROV1 ovarian
[20] = system: HS 578T breast

CCOP(C)(=O)/C(Cc1ccc(OC)c(OC)c1)=N\O (configuration not stated)
growth [1]: 111% (inactive)
growth [2]: 98.3% (inactive)
growth [3]: 103% (inactive)
growth [4]: 91.2% (inactive)
growth [5]: 107% (inactive)
growth [6]: 106% (inactive)
growth [7]: 103% (inactive)
growth [8]: 104% (inactive)
growth [9]: 110% (inactive)
growth [10]: 112% (inactive)
growth [11]: 105% (inactive)
growth [12]: 99.3% (inactive)
growth [13]: 114% (inactive)
growth [14]: 96.6% (inactive)
growth [15]: 107% (inactive)
growth [16]: 115% (inactive)
growth [17]: 111% (inactive)
growth [18]: 95.7% (inactive)

CCCCCCCCCCCCCCCCC(=O)O
growth [1]: 103% (inactive)
growth [2]: 106% (inactive)
growth [3]: 103% (inactive)
growth [4]: 85.7% (inactive)
growth [5]: 86.6% (inactive)
growth [6]: 112% (inactive)
growth [7]: 104% (inactive)
growth [8]: 115% (inactive)
growth [9]: 91.5% (inactive)
growth [10]: 95% (inactive)
growth [11]: 94.3% (inactive)
growth [12]: 99.4% (inactive)
growth [13]: 103% (inactive)
growth [14]: 117% (inactive)
growth [15]: 106% (inactive)
growth [19]: 107% (inactive)
growth [17]: 115% (inactive)
growth [20]: 100% (inactive)
growth [18]: 100% (inactive)

O=c1[nH]c(=O)n(C2OC(CO)C(O)C2O)cc1I (configuration not stated)
growth [1]: 124% (inactive)
growth [2]: 100% (inactive) and 98.9% (inactive)
growth [3]: 94.8% (inactive) and 99% (inactive)
growth [4]: 77.7% (inactive) and 87.1% (inactive)
growth [5]: 102% (inactive) and 125% (inactive)
growth [6]: 111% (inactive) and 117% (inactive)
growth [7]: 95.9% (inactive) and 97.9% (inactive)
growth [8]: 97.5% (inactive) and 120% (inactive)
growth [9]: 95.5% (inactive)
growth [10]: 84.8% (inactive) and 111% (inactive)
growth [11]: 96.1% (inactive) and 114% (inactive)
growth [12]: 107% (inactive)
growth [13]: 98.9% (inactive) and 95.7% (inactive)
growth [14]: 107% (inactive) and 104% (inactive)
growth [15]: 100% (inactive) and 102% (inactive)
growth [16]: 110% (inactive) and 102% (inactive)
growth [19]: 103% (inactive) and 106% (inactive)
growth [17]: 117% (inactive) and 121% (inactive)
growth [20]: 108% (inactive) and 98.3% (inactive)
growth [18]: 109% (inactive) and 97.4% (inactive)

N#CC1c2ccccc2C=CN1C(=O)c1ccccc1 (configuration not stated)
growth [1]: 109% (inactive)
growth [2]: 106% (inactive) and 92.7% (inactive)
growth [3]: 99.8% (inactive) and 94.3% (inactive)
growth [4]: 78.6% (inactive) and 97.8% (inactive)
growth [5]: 109% (inactive) and 115% (inactive)
growth [6]: 94.6% (inactive) and 90% (inactive)
growth [7]: 97.6% (inactive) and -6.46% (active)
growth [8]: 98.9% (inactive) and 148% (inactive)
growth [9]: 88.2% (inactive) and 130% (inactive)
growth [10]: 89.2% (inactive) and 125% (inactive)
growth [11]: 91.7% (inactive) and 146% (inactive)
growth [12]: 105% (inactive) and 159% (inactive)
growth [13]: 92.7% (inactive) and 85% (inactive)
growth [14]: 110% (inactive) and 87.5% (inactive)
growth [15]: 96.8% (inactive) and 89.7% (inactive)
growth [16]: 120% (inactive) and 128% (inactive)
growth [19]: 101% (inactive) and 73.9% (inactive)
growth [17]: 93.6% (inactive) and 95.9% (inactive)
growth [18]: 108% (inactive) and 107% (inactive)

CCOc1ccc(/C=C\C(=O)O)cc1
growth [1]: 114% (inactive)
growth [2]: 115% (inactive)
growth [3]: 101% (inactive)
growth [4]: 98.7% (inactive)
growth [5]: 109% (inactive)
growth [6]: 109% (inactive)
growth [7]: 113% (inactive)
growth [8]: 101% (inactive)
growth [10]: 92% (inactive)
growth [11]: 81.6% (inactive)
growth [12]: 113% (inactive)
growth [13]: 98.7% (inactive)
growth [14]: 117% (inactive)
growth [15]: 108% (inactive)
growth [16]: 139% (inactive)
growth [19]: 101% (inactive)
growth [17]: 117% (inactive)
growth [20]: 112% (inactive)
growth [18]: 110% (inactive)

COc1ccc2nccc(Cl)c2c1
growth [1]: 97.4% (inactive)
growth [2]: 101% (inactive)
growth [3]: 98.7% (inactive)
growth [4]: 91.5% (inactive)
growth [5]: 103% (inactive)
growth [6]: 106% (inactive)
growth [7]: 97.3% (inactive)
growth [8]: 95.1% (inactive)
growth [9]: 109% (inactive)
growth [10]: 106% (inactive)
growth [11]: 101% (inactive)
growth [12]: 110% (inactive)
growth [13]: 108% (inactive)
growth [14]: 102% (inactive)
growth [15]: 118% (inactive)
growth [16]: 111% (inactive)
growth [17]: 102% (inactive)
growth [20]: 103% (inactive)
growth [18]: 104% (inactive)

Cc1ccc(S(=O)(=O)n2ccnc2)cc1
growth [1]: 96.7% (inactive)
growth [2]: 90.7% (inactive)
growth [3]: 107% (inactive)
growth [4]: 89.9% (inactive)
growth [5]: 93% (inactive)
growth [6]: 104% (inactive)
growth [7]: 75.3% (inactive)
growth [8]: 96.5% (inactive)
growth [9]: 120% (inactive)
growth [10]: 138% (inactive)
growth [11]: 140% (inactive)
growth [12]: 100% (inactive)
growth [13]: 100% (inactive)
growth [14]: 102% (inactive)
growth [15]: 102% (inactive)
growth [16]: 123% (inactive)
growth [19]: 75.5% (inactive)
growth [17]: 101% (inactive)
growth [20]: 111% (inactive)
growth [18]: 101% (inactive)

CCOC(=O)c1csc(N)n1
growth [1]: 103% (inactive)
growth [2]: 99.2% (inactive) and 99% (inactive)
growth [3]: 100% (inactive) and 105% (inactive)
growth [4]: 88.5% (inactive) and 91.9% (inactive)
growth [5]: 111% (inactive) and 97.3% (inactive)
growth [6]: 102% (inactive) and 104% (inactive)
growth [7]: 66.6% (inactive)
growth [8]: 93.5% (inactive)
growth [10]: 79.3% (inactive) and 106% (inactive)
growth [11]: 102% (inactive)
growth [12]: 83.7% (inactive) and 97.4% (inactive)
growth [13]: 97.4% (inactive)
growth [14]: 106% (inactive) and 104% (inactive)
growth [15]: 104% (inactive) and 94.9% (inactive)
growth [16]: 101% (inactive) and 98% (inactive)
growth [19]: 56.3% (inactive) and 109% (inactive)
growth [17]: 108% (inactive) and 107% (inactive)
growth [20]: 95.1% (inactive) and 101% (inactive)
growth [18]: 111% (inactive) and 104% (inactive)

O=S(=O)(O)c1ccc2cc(O)ccc2c1
growth [1]: 106% (inactive)
growth [2]: 106% (inactive)
growth [3]: 105% (inactive)
growth [4]: 95.1% (inactive)
growth [5]: 99.7% (inactive)
growth [6]: 106% (inactive)
growth [7]: 99.5% (inactive)
growth [8]: 78.8% (inactive)
growth [9]: 109% (inactive)
growth [10]: 103% (inactive)
growth [11]: 101% (inactive)
growth [12]: 106% (inactive)
growth [13]: 102% (inactive)
growth [14]: 107% (inactive)
growth [15]: 112% (inactive)
growth [17]: 112% (inactive)
growth [20]: 104% (inactive)
growth [18]: 105% (inactive)

CC(=O)Oc1cc(C)c(OC(C)=O)c(C)c1C
growth [1]: 102% (inactive)
growth [2]: 95.8% (inactive)
growth [3]: 98.9% (inactive)
growth [4]: 88.2% (inactive)
growth [5]: 124% (inactive)
growth [6]: 100% (inactive)
growth [7]: 77.4% (inactive)
growth [8]: 109% (inactive)
growth [9]: 100% (inactive)
growth [10]: 109% (inactive)
growth [11]: 118% (inactive)
growth [12]: 92.1% (inactive)
growth [13]: 99.8% (inactive)
growth [14]: 125% (inactive)
growth [15]: 125% (inactive)
growth [16]: 125% (inactive)
growth [19]: 122% (inactive)
growth [17]: 119% (inactive)
growth [18]: 95.2% (inactive)

O=C1C=CC(=O)N1Cc1ccco1
growth [1]: 28.8% (inactive)
growth [2]: 103% (inactive)
growth [3]: 87.3% (inactive)
growth [4]: 62.6% (inactive)
growth [5]: 94.4% (inactive)
growth [6]: 5.76% (active)
growth [7]: 40% (inactive)
growth [8]: 110% (inactive)
growth [10]: 79.5% (inactive)
growth [11]: 74.7% (inactive)
growth [12]: 107% (inactive)
growth [13]: 85.6% (inactive)
growth [14]: 62.1% (inactive)
growth [15]: 106% (inactive)
growth [16]: 94.2% (inactive)
growth [19]: 69.7% (inactive)
growth [17]: 113% (inactive)
growth [20]: 117% (inactive)
growth [18]: 76.6% (inactive)

Cc1ccc(C(=O)c2ccc(C)cc2)cc1
growth [1]: 98.5% (inactive) and 98.1% (inactive)
growth [2]: 92.6% (inactive) and 101% (inactive)
growth [3]: 92.6% (inactive) and 103% (inactive)
growth [4]: 76.9% (inactive) and 98.3% (inactive)
growth [5]: 101% (inactive) and 96.5% (inactive)
growth [6]: 99.8% (inactive) and 107% (inactive)
growth [7]: 93.4% (inactive)
growth [8]: 96.4% (inactive) and 111% (inactive)
growth [9]: 91.6% (inactive) and 93.3% (inactive)
growth [10]: 82.5% (inactive) and 97.8% (inactive)
growth [11]: 84.3% (inactive) and 110% (inactive)
growth [12]: 86.8% (inactive) and 96.4% (inactive)
growth [13]: 94.3% (inactive) and 109% (inactive)
growth [14]: 103% (inactive)
growth [15]: 87.2% (inactive) and 117% (inactive)
growth [19]: 86.3% (inactive) and 99% (inactive)
growth [17]: 99.1% (inactive) and 105% (inactive)
growth [18]: 93% (inactive)
